Screening data from PubChem.
An excerpt weighted towards active compounds, which were near 32% of everything screened.
CYP2C9 inh: blocks human cytochrome P450 2C9; P11712; CYP2C9 Supersomes, luciferin-H conversion, luminescence; inhibition, % at 5 µM; actives 20% (n = 96,000); AID 777;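 active = blocking of liver enzyme CYP2C9 beyond about 50% at 5 µM, limit read from the data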
CYP2C19 act: activators of human cytochrome P450 2C19; P33261; recombinant CYP2C19, luciferin-H EGE luminescence; stronger effect = higher value; 0 = fully inhibited enzyme, 1 = untreated enzyme; activation factor at 5 µM; 96,000 tested, under 10 active; AID 1025;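 active = activation factor of at least 2 at 5 µM in the primary screen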
Target sequence (P33261 whole entry, looked up): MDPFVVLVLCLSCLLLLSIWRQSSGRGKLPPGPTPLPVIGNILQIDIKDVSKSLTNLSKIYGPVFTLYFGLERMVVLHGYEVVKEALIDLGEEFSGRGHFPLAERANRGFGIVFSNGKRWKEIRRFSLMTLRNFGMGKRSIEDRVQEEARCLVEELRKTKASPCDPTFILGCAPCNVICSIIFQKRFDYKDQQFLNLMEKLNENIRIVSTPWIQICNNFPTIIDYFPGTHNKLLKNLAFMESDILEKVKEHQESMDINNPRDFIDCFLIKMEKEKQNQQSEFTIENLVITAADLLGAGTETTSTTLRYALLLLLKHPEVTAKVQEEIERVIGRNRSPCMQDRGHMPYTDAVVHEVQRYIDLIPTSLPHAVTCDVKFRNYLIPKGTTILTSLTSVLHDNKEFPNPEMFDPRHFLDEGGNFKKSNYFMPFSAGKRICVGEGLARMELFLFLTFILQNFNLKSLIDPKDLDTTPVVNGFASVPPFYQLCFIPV
PostGolgi yeast: growth inhibition of a yeast mutant, post-Golgi transport screen; post-Golgi transport phenotypic cell assay; inhibition, % at 10 µM; actives 0.9% (n = 98,000);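 note: yeast cells grown in 1536-well plates; yeast grown about 18 h at 30C before absorbance read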
CYP2C9 activ: CYP2C9 (human) activation; activation factor at 5 µM; recombinant CYP2C9, luciferin-H conversion, luminescence; stronger effect = higher value; factor 1 = untreated enzyme, 0 = blocked; actives 1.4% (n = 96,000); P11712;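 active = activation factor of 2 or more for CYP2C9 at a 5 µM dose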
CYP2C19 inh: inhibitors of human CYP2C19. AID 778. CYP2C19 Supersomes, luciferin-H EGE luminescence, 30 min. inhibition, % at 5 µM. actives 21% (n = 96,000);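 active = CYP2C19 inhibition above a set limit at 5 µM in the primary screen, cut at about 50% in these data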
PostGolgi ctrl: growth of the yeast control strain, post-Golgi counter-screen; actives 5% (n = 98,000); inhibition, % at 10 µM; efflux-deficient yeast background strain, growth absorbance A615, 16 h
A number is an active result; 0 = inactive; - = no result given. Cut-off read from the data, not from the text of the source, unless noted: active = inhibition above about 30%; inactive = the rest.

SMILES | CYP2C9 inh | CYP2C19 act | PostGolgi yeast | CYP2C9 activ | CYP2C19 inh | PostGolgi ctrl
Cc1ccc(OCCn2nc3ccccc3n2)c(C)c1 | 0 | 0 | 0 | 0 | 0 | 0
CC(C)(C)c1nc2ccccc2c2nnc(SCC(=O)NCc3ccco3)n12 | 0 | 0 | 0 | 0 | 0 | 0
Cc1cccc(N(CC(=O)NCC2CCCO2)C(=O)CCC(=O)Nc2cc(C)on2)c1 (configuration not stated) | 52 | 0 | 0 | 0 | 0 | 0
O=C(NC(=S)Nc1cc([N+](=O)[O-])ccc1Cl)c1ccccc1 | 0 | 0 | 0 | 0 | 0 | 0
COc1ccc(-n2c(SC)nnc2-c2c[nH]c3ccccc23)cc1 | 0 | 0 | 0 | 0 | 0 | 0
COC(=O)CNC(=O)CNC(=O)c1nn(-c2ccc(OC)c(Cl)c2)c(=O)c2ccccc12 | 0 | 0 | 0 | 0 | 0 | 35
c1ccc2c(c1)ncn2-c1ncnc2sc3c(c12)CCCC3 | 0 | 0 | 0 | 0 | 70 | 0
Cc1cccc(NC(=O)CCN2CC(C)OC(C)C2)c1 (configuration not stated) | 0 | 0 | 0 | 0 | 73 | 0
COc1ccc(CNC(=O)COC(=O)c2cc(-c3cccs3)nc3ccccc23)cc1OC | 75 | 0 | 0 | 0 | 0 | 0
CCCOC(=O)c1ccc(-c2c(C)noc2-c2ccc(OC)cc2O)o1 | 92 | 0 | 0 | 0 | 81 | 0
O=C(Nc1ccccc1C(=O)O)c1ccc(Cl)c(S(=O)(=O)N2CCOCC2)c1 | 75 | 0 | 0 | 0 | 0 | 0
c1coc(CN2CCN(C(c3cccs3)c3nnnn3C3CCCC3)CC2)c1 (configuration not stated) | 0 | 0 | 0 | 0 | 0 | 0
COc1ccc(NC(=O)/C=C/c2cc(Br)ccc2OC)cc1 | 0 | 0 | 0 | 0 | 0 | 0
COc1ccccc1NC(=O)Cc1csc(NC(=S)Nc2ccccc2)n1 | 66 | 0 | 0 | 0 | 0 | 0
O=C(Nc1cccc(F)c1)C1CCCN1S(=O)(=O)c1cccc2cccnc12 (configuration not stated) | 80.7 | 0 | 0 | 0 | 80.2 | 0
CC(C)c1nc2ccccn2c1NC1CCCCC1 | 0 | 0 | 0 | 0 | 0 | 0
Cn1c(=O)c2c(nc(CN3CCC(C(N)=O)CC3)n2CCc2ccccc2)n(C)c1=O | 0 | 0 | 0 | 0 | 0 | 0
COc1ccc(C2=NOC(C(=O)Nc3cc(C)on3)C2)cc1 (configuration not stated) | 0 | 0 | 0 | 0 | 0 | 35.2
O=C(O)CC(C(=O)Nc1ccc(Cl)c(Cl)c1)C1CCCO1 (configuration not stated) | 0 | 0 | 0 | 0 | 0 | 0
Cc1noc(C)c1COc1cccc(C(=O)Oc2ccc3c(c2)OCO3)c1 | 88.4 | 0 | 0 | 0 | 67.1 | 0
O=C(Nc1ccc(C(F)(F)F)cc1)C1CCCN1S(=O)(=O)c1cccc2cccnc12 (configuration not stated) | 57.4 | 0 | 0 | 0 | 0 | 30.1
Cc1ccc(Cl)cc1N1CCN(Cc2nc3c(c(=O)[nH]c(=O)n3C)n2Cc2ccccc2F)CC1 | 0 | 0 | - | 0 | 0 | -
Cc1c(C(=O)N2CCCCC2)sc(N)c1C#N | 0 | 0 | 0 | 0 | 0 | 0
Cc1ccc(CNC(=O)/C(C#N)=C/c2ccc(C)s2)cc1 | 0 | 0 | 0 | 0 | 0 | 0
COc1ccc(C)cc1S(=O)(=O)NC1CCCCC1C (configuration not stated) | 89 | 0 | 0 | 0 | 85 | 0
SMILES | CYP2C9 inh | CYP2C19 act | PostGolgi yeast | CYP2C9 activ | CYP2C19 inh | PostGolgi ctrl
C=CCNc1sc(C(=O)c2ccccc2)c(N)c1-c1nc2ccccc2s1 | 0 | 0 | 0 | 0 | 0 | 0
CS(=O)(=O)N1CCN(Cc2ccccc2C(F)(F)F)CC1 | 0 | 0 | 0 | 0 | 73 | 0
COc1cccc(CN(C(=O)c2ccco2)C(C(=O)NC2CCCC2)c2cccnc2)c1 (configuration not stated) | 0 | 0 | 0 | 0 | 0 | 0
CC1CN(C(=O)Cc2ccc(-c3ccccc3)cc2)CC(C)O1 (configuration not stated) | 57 | 0 | 0 | 0 | 58 | 0
Cn1cnc([N+](=O)[O-])c1Sc1ncccc1N | 0 | 0 | 0 | 0 | 0 | 0
Cc1ccc(NC(=O)CCN2CCN(C/C=C/c3ccccc3)CC2)cc1C | 0 | 0 | 0 | 2.2 | 0 | 0
CCOC(=O)C1=CSC2=NS(=O)(=O)CCN12 | 0 | 0 | 0 | 0 | 0 | 0
CCOC(=O)C1=C(N)Oc2cc(C)[nH]c(=O)c2C1c1ccncc1 (configuration not stated) | 74 | 0 | 0 | 0 | 75 | 0
O=C1Nc2cc(Cl)c(Cl)cc2N(O)N1c1cccc(Cl)c1 | 52.1 | 0 | 0 | 0 | 0 | 0
COc1ccccc1CN1CC(C(=O)NCc2cccnc2)CC1=O (configuration not stated) | 0 | 0 | 0 | 0 | 0 | 0
CCOC(=O)c1ccc(NC(=O)N(CC)CC)cc1 | 0 | 0 | 0 | 0 | 0 | 0
CCOC(=O)C1CSc2[nH]c(=O)sc2C1c1ccccc1 (configuration not stated) | 62 | 0 | 0 | 0 | 81 | 0
COC(=O)CCC(=O)Nc1ccc(Br)cc1 | 0 | 0 | 0 | 0 | 65 | 0
C=CCNC(=O)CC(=O)N/N=C/c1ccccc1F | 88.9 | 0 | 0 | 0 | 0 | 0
O=C(c1cccc(F)c1)N1CCN(C(=O)C2CC2)CC1 | 0 | 0 | 0 | 0 | 0 | 0
CCc1nnc(N2C(=O)c3cccc4cccc(c34)C2=O)s1 | 0 | 0 | 0 | 0 | 0 | 0
Cc1cc(NC(=O)CSc2nnc(-c3cccs3)n2N)no1 | 0 | 0 | 0 | 0 | 0 | 0
CC1(C)CC(=O)C2=C(C1)N(Cc1ccco1)C(=O)C2(O)C(F)(F)F (configuration not stated) | 0 | 0 | 0 | 0 | 0 | 0
COc1ccc(NC(=O)C2CC(=O)NC3=C2C(=O)CC(C)(C)C3)cc1 (configuration not stated) | 0 | 0 | 0 | 0 | 0 | 0
CS(=O)(=O)N(CC(=O)N1CCCCCC1)c1ccc2c(c1)OCCO2 | 0 | 0 | 0 | 0 | 0 | 0
CC1CN(C(=O)c2cnn3c(C(F)F)cc(-c4ccccc4)nc23)CC(C)O1 (configuration not stated) | 0 | 0 | 0 | 0 | 0 | 0
CNS(=O)(=O)c1cccc(C(=O)OCC(=O)c2cc(C)n(-c3ccc4c(c3)OCO4)c2C)c1 | 67.6 | 0 | 0 | 0 | 61.8 | 0
CCCCCn1c(=O)[nH]c2cc(C(=O)NCc3ccc4c(c3)OCO4)ccc2c1=O | 0 | 0 | 0 | 0 | 0 | 0
Cc1ccc(C2CC(=O)c3cnc(N4CCN(c5ccccc5)CC4)nc3C2)cc1 (configuration not stated) | 54 | 0 | 0 | 0 | 0 | 0
CCCCNC(=O)C1CCN(S(=O)(=O)c2cnc[nH]2)CC1 | 0 | 0 | 0 | 0 | 0 | 0
Cc1cccc(NCN2C(=O)c3ccccc3C2=O)c1 | 0 | 0 | 0 | 0 | 0 | 0
Cc1onc(-c2ccncc2)c1C(=O)O | 0 | 0 | 0 | 0 | 0 | 0
Clc1ccc(CSc2nnnn2-c2ccc3c(c2)OCO3)c(Cl)c1 | 88 | 0 | 0 | 0 | 89 | 0
N#Cc1cc2c(nc1SCc1ccccc1)CCCCC2 | 0 | 0 | 0 | 0 | 0 | 31
